# Shown is part of a subset that was picked to be rich in hits.
# mHTT-CaM PPI inh – mHTT-calmodulin interaction abrogation | AlphaScreen His-mHTT/GST-CaM binding, luminescence | inhibition, % at 15 µM | 190,000 compounds, 3.6% hits | AID 1671202;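 note: 0% = both proteins with DMSO and 100% = one protein alone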
# Target sequence (P42858 whole entry, looked up, stated change not applied): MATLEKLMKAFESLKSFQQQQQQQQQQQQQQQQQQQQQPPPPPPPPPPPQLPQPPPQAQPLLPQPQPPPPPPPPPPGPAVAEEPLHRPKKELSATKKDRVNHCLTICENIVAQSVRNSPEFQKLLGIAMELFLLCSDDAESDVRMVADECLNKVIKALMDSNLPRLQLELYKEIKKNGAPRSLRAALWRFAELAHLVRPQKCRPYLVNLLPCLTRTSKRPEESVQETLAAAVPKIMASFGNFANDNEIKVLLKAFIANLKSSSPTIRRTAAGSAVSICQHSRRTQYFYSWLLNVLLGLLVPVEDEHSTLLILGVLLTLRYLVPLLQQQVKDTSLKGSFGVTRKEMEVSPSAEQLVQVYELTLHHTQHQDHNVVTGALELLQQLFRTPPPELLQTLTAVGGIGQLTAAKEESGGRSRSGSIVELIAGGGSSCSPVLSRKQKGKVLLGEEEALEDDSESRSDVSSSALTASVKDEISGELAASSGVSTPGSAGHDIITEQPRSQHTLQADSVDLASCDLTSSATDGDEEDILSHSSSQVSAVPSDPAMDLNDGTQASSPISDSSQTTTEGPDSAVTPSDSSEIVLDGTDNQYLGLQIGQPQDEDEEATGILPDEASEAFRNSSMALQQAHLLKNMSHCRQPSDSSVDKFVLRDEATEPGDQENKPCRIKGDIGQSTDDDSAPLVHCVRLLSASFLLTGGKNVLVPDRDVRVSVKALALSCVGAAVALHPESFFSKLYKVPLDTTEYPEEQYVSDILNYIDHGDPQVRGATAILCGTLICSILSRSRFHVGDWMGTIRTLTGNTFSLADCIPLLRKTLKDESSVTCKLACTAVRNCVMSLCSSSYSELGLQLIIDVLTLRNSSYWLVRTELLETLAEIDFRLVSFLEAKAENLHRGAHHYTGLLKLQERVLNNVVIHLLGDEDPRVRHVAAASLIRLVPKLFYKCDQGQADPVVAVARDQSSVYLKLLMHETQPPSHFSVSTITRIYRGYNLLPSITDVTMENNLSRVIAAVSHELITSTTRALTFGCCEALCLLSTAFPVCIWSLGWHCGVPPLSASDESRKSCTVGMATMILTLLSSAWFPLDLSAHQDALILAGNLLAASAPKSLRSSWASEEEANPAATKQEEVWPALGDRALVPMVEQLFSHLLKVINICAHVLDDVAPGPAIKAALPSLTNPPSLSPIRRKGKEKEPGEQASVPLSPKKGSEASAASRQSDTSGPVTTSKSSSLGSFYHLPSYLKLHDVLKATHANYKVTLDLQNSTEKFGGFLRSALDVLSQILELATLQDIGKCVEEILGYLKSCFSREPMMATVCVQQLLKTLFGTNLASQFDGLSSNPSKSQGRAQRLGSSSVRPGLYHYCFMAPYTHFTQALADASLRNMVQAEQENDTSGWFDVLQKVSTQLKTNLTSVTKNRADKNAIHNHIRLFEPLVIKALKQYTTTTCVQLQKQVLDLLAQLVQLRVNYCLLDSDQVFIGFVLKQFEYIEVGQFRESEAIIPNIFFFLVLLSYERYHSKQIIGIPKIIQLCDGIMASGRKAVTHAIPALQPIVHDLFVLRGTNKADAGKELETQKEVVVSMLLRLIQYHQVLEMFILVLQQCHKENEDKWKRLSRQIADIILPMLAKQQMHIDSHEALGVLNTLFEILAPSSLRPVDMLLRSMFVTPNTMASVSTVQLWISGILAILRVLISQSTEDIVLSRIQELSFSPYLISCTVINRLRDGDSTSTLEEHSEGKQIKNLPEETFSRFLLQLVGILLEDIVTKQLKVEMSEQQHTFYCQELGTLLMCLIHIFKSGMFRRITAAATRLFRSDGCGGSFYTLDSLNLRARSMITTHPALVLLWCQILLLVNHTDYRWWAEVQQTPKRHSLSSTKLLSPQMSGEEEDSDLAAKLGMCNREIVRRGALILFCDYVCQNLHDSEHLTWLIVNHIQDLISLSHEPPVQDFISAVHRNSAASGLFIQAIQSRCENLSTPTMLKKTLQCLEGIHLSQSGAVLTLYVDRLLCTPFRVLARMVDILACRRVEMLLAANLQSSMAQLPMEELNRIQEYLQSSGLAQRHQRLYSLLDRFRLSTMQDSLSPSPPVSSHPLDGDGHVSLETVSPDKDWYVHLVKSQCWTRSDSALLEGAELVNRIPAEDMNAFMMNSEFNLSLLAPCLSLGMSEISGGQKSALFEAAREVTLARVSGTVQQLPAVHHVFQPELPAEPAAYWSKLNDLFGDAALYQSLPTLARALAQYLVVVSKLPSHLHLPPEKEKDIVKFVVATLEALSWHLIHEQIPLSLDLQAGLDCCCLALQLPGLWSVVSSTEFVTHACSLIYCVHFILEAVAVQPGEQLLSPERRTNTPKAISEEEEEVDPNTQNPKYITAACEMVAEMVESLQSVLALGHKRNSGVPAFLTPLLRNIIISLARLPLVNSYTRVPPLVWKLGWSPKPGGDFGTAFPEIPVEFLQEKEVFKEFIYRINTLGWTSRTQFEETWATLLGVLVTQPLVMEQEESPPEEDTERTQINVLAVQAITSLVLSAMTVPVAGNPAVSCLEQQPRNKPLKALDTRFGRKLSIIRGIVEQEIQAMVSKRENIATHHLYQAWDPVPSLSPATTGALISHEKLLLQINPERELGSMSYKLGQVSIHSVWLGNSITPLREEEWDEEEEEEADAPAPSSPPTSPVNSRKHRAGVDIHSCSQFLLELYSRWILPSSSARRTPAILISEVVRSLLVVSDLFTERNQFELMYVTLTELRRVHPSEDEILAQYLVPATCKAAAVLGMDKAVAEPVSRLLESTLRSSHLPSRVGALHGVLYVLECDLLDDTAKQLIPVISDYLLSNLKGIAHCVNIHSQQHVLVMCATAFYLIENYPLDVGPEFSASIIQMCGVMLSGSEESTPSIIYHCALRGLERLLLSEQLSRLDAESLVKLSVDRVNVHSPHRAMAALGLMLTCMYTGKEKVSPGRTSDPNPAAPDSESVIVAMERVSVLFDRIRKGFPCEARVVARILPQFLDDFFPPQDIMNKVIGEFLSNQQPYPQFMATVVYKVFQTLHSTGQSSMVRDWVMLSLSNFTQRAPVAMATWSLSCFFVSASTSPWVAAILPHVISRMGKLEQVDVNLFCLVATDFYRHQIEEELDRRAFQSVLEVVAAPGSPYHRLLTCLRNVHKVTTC
# Pf apPOL block – Pf-apPOL DNA polymerase inhibition; inhibition, % at 10 µM; AID 1794808; Recombinant Pf-apPOL, molecular beacon fluorescence, 1.5 h; 210,000 compounds, 0.25% hits
# Numbers without * were called inactive; nt = no result shown. Cut-off read from the data, not from the text of the source: active = inhibition above about 50%; inactive = the rest.
SMILES,mHTT-CaM PPI inh,Pf apPOL block
C=CCNC(=O)C1CCN(c2cc(N3CCCCC3)ncn2)CC1,-3,0
Cc1cc(C)cc(NC(=O)C2CCCN(C(=O)c3ccccc3F)C2)c1 (stereo unspecified),97*,-23
COc1ccc(C(=O)N2CCN(C(=O)c3ccco3)CC2)cc1,1,-5
CCCCC(=O)NC(c1ccco1)c1cc(Cl)c2cccnc2c1O (stereo unspecified),66*,-1
CC(C)Oc1ccc(Br)cc1/C=C(\C#N)c1nn(CCO)c(N)c1C#N,54*,-4
Clc1cccc(Cl)c1CNc1ccc2c(c1)OCO2,69*,-3
Cc1ccc(F)c(NC(=O)C2CC(=O)N(c3ccc4oc(C)nc4c3)C2)c1 (stereo unspecified),6,-3
O=c1c2ccccc2c(-c2ccccc2)nn1-c1cc(N2CCCC2)ccc1[N+](=O)[O-],34,0
C=CCOC(=O)Oc1ccc2c(=O)c(-c3ccccc3OC)coc2c1,23,8
O=C(CNCCO)Nc1sc2c(c1C(=O)Nc1ccc(Br)cc1)CCC2,66*,-1
COc1ccc(C=C2Oc3cc(OCC(=O)OC(C)(C)C)ccc3C2=O)c(OC)c1OC,-1,-8
Nc1ncnc(NCc2ccc3c(c2)OCO3)c1[N+](=O)[O-],-2,-7
Cc1ccc(C2=Nc3cccnc3N(CC(=O)Nc3c(C)cccc3C)C(=O)C2)cc1,-2,6
COc1ccc(C=C2Oc3c(ccc4c3CN(CCN3CCOCC3)CO4)C2=O)c(OC)c1,55*,-36
CCOc1cccc(-c2nnc(NC(=O)C(F)(F)F)s2)c1,-2,2
COc1ccc(C(=O)N2CCC(n3c(-c4ccco4)nc4cccnc43)C2)cc1OC (stereo unspecified),34,-6
Cc1nc2cc(N3CC(C(=O)NCc4cccc(Cl)c4)CC3=O)ccc2o1 (stereo unspecified),1,-3
O=C(c1ccccc1)N1CCC2(CC1)NC(=O)N(Cc1ccc(F)cc1)C2=O,8,-4
Cc1ccc(S(=O)(=O)NCCC2CCN(C(=O)c3ccc(F)cc3)CC2)cc1C,30,-3
Cn1ccc2c(-c3cccnc3)cc3c(c21)C1CCC3C1 (stereo unspecified),32,-8
COc1ccc(OC)c(NC(=O)c2cc(S(=O)(=O)N(C)C3CCCCC3)ccc2F)c1,6,3
COc1ccc(NC(=O)c2c(NC(=O)CN3CCCC3)sc3c2CCC3)c(OC)c1,-2,-7
CN(C)c1ccc(Nc2cc(N3CCOCC3)c3noc4c3c2C(=O)c2ccccc2-4)cc1,13,-3
C=C[C@H](CC(C)C)N(Cc1ccccc1)S(=O)(=O)N(Cc1ccc(OC)cc1)[C@H](C=C)CC(C)C,-16,-1
CCc1nc2c(c(=O)n1CC(=O)NCc1ccco1)CN(Cc1ccccc1)CC2,9,-6
SMILES,mHTT-CaM PPI inh,Pf apPOL block
CCCN1C(=O)C(=O)c2cc(Br)ccc21,25,-68
O=C(CC(=O)c1ccc([N+](=O)[O-])cc1)Nc1ccc2c(c1)OCO2,51*,-4
O[C@H]1CN(Cc2cccs2)[C@@H](c2ccccc2)C[C@@H]1n1cc(C2CC2)nn1,18,-3
COc1ccc(-c2ccc(CN3C(C(C)C)C(=O)N(Cc4cn(CC5CCCCC5)nn4)CCS3(=O)=O)cc2)cc1 (stereo unspecified),20,-1
CSc1ccc(C2SCC(=O)N2C2CCCCC2)cc1 (stereo unspecified),-7,-1
COc1ccc(NC(=O)c2ccc(N(Cc3ccc(Cl)cc3)S(C)(=O)=O)cc2)cc1OC,38,-2
COc1ccc(Cl)cc1NC(=O)c1c(NCc2cccs2)sc2c1CCC2,26,-15
O=C(c1ccc(Cl)cc1)N1N=C(c2ccccc2)CC1(O)C(F)(F)F (stereo unspecified),54*,-10
Cc1ccc(C(=O)N2CCCC(c3ccnc(Nc4ccc(F)cc4)n3)C2)s1 (stereo unspecified),82*,0
Cc1cccc(CNc2ccc3c(c2)OCO3)c1,100*,3
Cn1c(=O)c(N2CCN(C(=O)CCC3CCCCC3)CC2)nc2ccncc21,5,4
O=C(Cc1nc(-c2ccccn2)n[nH]1)Nc1cc(F)ccc1F,95*,-9
COc1ccc(C2C3=C(CC(C)(C)CC3=O)N=C3c4ccccc4C(=O)C32)cc1OC (stereo unspecified),64*,3
COc1ccc(Oc2nc3c(c(=O)n(Cc4ccccc4)c(=O)n3C)n2C)cc1,18,65*
CCOc1cc(/C=C2\SC(=N)NC2=O)ccc1OCc1ccc(F)cc1,60*,-4
Cc1cc(Cl)ccc1OCC(O)CN1CCN(c2ccccc2)CC1 (stereo unspecified),93*,-4
CC1C(=O)N(c2cccc(F)c2)CCN1C(=O)Cc1ccccc1 (stereo unspecified),0,-3
Cc1ccc(NCCNS(=O)(=O)c2ccc(-c3csc(C)n3)s2)nn1,99*,-6
O=[N+]([O-])c1cc(C(F)(F)F)ccc1NNc1ccc(C(F)(F)F)cc1[N+](=O)[O-],nt,6
COc1cccc(N2C=C(C#N)S(=O)(=O)c3ccc(C)cc32)c1,-4,1
COc1ccc(C2CC(=O)NC(Nc3nc(C)c4ccc(C)cc4n3)=N2)cc1 (stereo unspecified),68*,-11
CSc1nnc2c(n1)OC(c1ccc(Br)o1)N(C(C)=O)c1ccccc1-2 (stereo unspecified),8,5
CC1(C)CC(=O)C2=C(C1)OC(N)=C(C#N)C2c1ccc(F)cc1 (stereo unspecified),4,-6
Cc1ccc(NCCNC(=O)c2c[nH]c3ccccc23)nn1,-11,-14
O=C(Cc1nc(-c2ccccc2)n[nH]1)Nc1ccc(F)cc1,-3,2
SMILES,mHTT-CaM PPI inh,Pf apPOL block
CNC(=O)c1cc2c(=O)n3cc(C)ccc3nc2n(Cc2ccco2)c1=N,0,15
O=c1oc2ccccc2cc1-c1ccc(N=Cc2cccc([N+](=O)[O-])c2O)cc1,24,-2
Cn1nc(C(=O)NCc2ccccc2)c2c1CCN(C(=O)c1ccc(C#N)cc1)C2,21,-2
NC(=O)c1c(NC(=O)C2CC2)sc2c1CCCCC2,34,0
Cc1scc2nc(C(=O)NC(C)C)nc(N(C)C)c12,17,-7
O=C(CN1C(=O)c2ccccc2S1(=O)=O)N1CCCCCC1,2,51*
O=c1/c(=C/c2cccc(F)c2)sc2nc(-c3ccc(Br)cc3)nn12,0,-3
CC1=NN(c2ccccc2)C(=O)/C1=C/c1ccc(N2CCOCC2)cc1,78*,7
CC(=O)N1CC(C(=O)NCCc2ccccn2)CCC1c1ccc(F)c(C)c1 (stereo unspecified),6,-5
Oc1ccc(-c2csc(Nc3ncccn3)n2)c(O)c1,9,-3
Cc1ccc(NC(=O)c2cccc3[nH]cc(CN4CCCC4)c23)cc1,5,-1
Cc1ccc(-n2[nH]c(=O)c(C=c3c(C)c(C#N)c4nc5ccccc5n4c3=O)c2O)cc1Cl,51*,3
Cc1ccc2n1CCN(C(=O)Nc1ccccc1C(F)(F)F)C2C(C)C (stereo unspecified),-1,-1
Cc1cc(C)c(S(=O)(=O)N2CCCC(C)(C(=O)NCc3ccccc3C)C2)cc1C (stereo unspecified),9,-6
COc1ccc(C2CC(c3ccc(C)cc3)Nc3ncnn32)c(OC)c1OC (stereo unspecified),24,-6
COc1ccc(C2=C/C(=C\c3ccccc3[N+](=O)[O-])C(=O)O2)c(OC)c1,27,12
CCC(C)NC(=O)C1CCN(c2ccccc2Br)C1=O (stereo unspecified),1,0
COc1ccc(C=C2Cc3cc(OC)c(OC)c(OC)c3C2=O)c(OC)c1OC,nt,-12

# High-throughput results deposited in PubChem BioAssay by University of Kansas High Throughput Screening Laboratory.
